Data reported in PubChem BioAssay (EPA / NIEHS).
Activity calls are given as the source filed them. The calls were made as follows: active = hit-call score of the fitted dose curve at least 0.9, where 1 is the maximum; inactive = score below 0.9.

Read-out: Monocyte Chemoattractant Protein-1 (MCP1), CCL2 (gene 6347)
Assay: BSK_3C_MCP1: BioMAP Diversity Plus: 3C Assay for Monocyte Chemoattractant Protein-1 (MCP1) Biomarker Activity (AID 2283017)
Details: primary human endothelial cells (HUVEC); actives raise or lower the signal
Experimental: BSK_3C is a cell-based, multiplexed-readout assay that uses umbilical vein endothelium, a human vascular primary cell, with measurements taken at 24 hours after chemical dosing in a 96-well plate.BSK_3C_MCP1 is an assay component measured in the BSK_3C assay. It measures MCP-1 antibody related to regulation of gene expression using ELISA technology.Data from the assay component BSK_3C_MCP1 was analyzed into 1 assay endpoint. This assay endpoint, BSK_3C_MCP1, was analyzed with bidirectional fitting relative to DMSO as the negative control and baseline of activity. Using a type of binding reporter, gain or loss-of-signal activity can be used to understand changes in the signaling as they relate to the gene CCL2. Furthermore, this assay endpoint can be referred to as a primary readout, because this assay has produced multiple assay endpoints where this one serves a signaling function. To generalize the intended target to other relatable targets, this assay endpoint is annotated to the cytokine intended target family, where the subfamily is chemotactic factor.
The levels of cell surface (or secreted, indicated by the prefix "s") biomarker endpoints were measured by ELISA. Overt cytotoxicity to cells in confluent adherent cultures (all systems other than the BT system) was assessed by measuring total protein levels using sulforhodamine B (SRB) staining in parallel cultures at the time of biomarker measurements, indicated as SRB endpoints. For proliferation assays for adherent cell types, individual cell types are cultured at sub-confluence and relative cell numbers quantified by SRB staining at time points optimized for each system (48 h: 3C and CASM3C systems; 72 h: BT and HDF3CGF systems; 96 h: SAg system). SRB was performed by staining cells with 0.1% SRB after fixation with 10% TCA and reading wells at 560 nm.Viability and proliferation of PBMC (T cells) was quantified by Alamar Blue reduction for the SAg and BT systems. For PBMC viability (referred to as PBMC Cytotoxicity within the assay endpoint names), cells were plated (75,000/well in a 96-well plate) and then chemical samples added for 1 h before addition of activators, SEB and TSST-1 (20 ng/mL final concentration each). Cells were incubated for 90 h. Then, Alamar Blue (20 uL/well) (Invitrogen, Cat DAL1100) was added for 6 h, and the plates were read with a fluorescence microplate reader at 546/580 nm (excitation/emission). For PBMC proliferation, cells were plated and activated as above but incubated for only 16 h prior to addition of Alamar Blue. Plates were read after 6 h.

SMILES | outcome | AC50
O=S(=O)(O)CCC(F)(F)C(F)(F)C(F)(F)C(F)(F)C(F)(F)C(F)(F)F | inactive | –
CCn1nc(C)c2c1C(=O)NCC(c1ccc(O)cc1)=N2 | inactive | –
NC(N)=O | inactive | –
O=C(O)c1ccc2c(c1)nc(C(=O)NC1CCN(C3CC3)CC1)n2Cc1cc(-c2ccc(Cl)s2)on1 | inactive | –
C=CCc1cc(S(=O)(=O)c2ccc(O)c(CC=C)c2)ccc1O | – | 14.4 µM (active)
CC(=O)c1ccccc1 | inactive | –
CCN(CC)C(=S)SSC(=S)N(CC)CC | – | 30.6 µM (active)
OCc1c[nH]c2ccccc12 | inactive | –
CCCCC(CC)C(=O)OCCOCCOCCOC(=O)C(CC)CCCC (stereo not given) | inactive | –
CCCCCCCCCCCCCCCCOS(=O)(=O)O | inactive | –
O=C(Cl)C(F)(F)C(F)(F)C(F)(F)C(=O)Cl | inactive | –
CC(C)CCCCCCOC(=O)C1CCCCC1C(=O)OCCCCCCC(C)C (stereo not given) | inactive | –
COS(C)(=O)=O | inactive | –
CCCCOC(=O)c1ccccc1 | inactive | –
CCOC(N)=O | inactive | –
OC(O)(C(F)C(O)(O)C(F)(F)F)C(F)(F)F | inactive | –
O=C(O)[C@H](O)[C@@H](O)C(=O)O | inactive | –
Cn1cc[nH]c1=S | inactive | –
CCCOc1ccc(S(=O)(=O)N2CCN(CC)CC2)cc1-c1nc2c(CC)n(Cc3ccccn3)nc2c(=O)[nH]1 | inactive | –
CCCCCCCCN(C)C | inactive | –

SMILES | outcome | AC50
CCCCCCOC(=O)CC(CC(=O)OCCCCCC)(OC(=O)CCC)C(=O)OCCCCCC | inactive | –
CCCCCOC(C)=O | inactive | –
Cn1c(=O)c2[nH]cnc2n(C)c1=O | inactive | –
Cc1ncc([C@@H](CCCCCCc2ccc3c(n2)NCCC3)CC(=O)O)cn1 | inactive | –
CC[C@H](C)C(=O)O[C@H]1C[C@H](O)C=C2C=C[C@H](C)[C@H](CC[C@@H](O)C[C@@H](O)CC(=O)O)[C@H]21 | inactive | –
COCc1nnc(-c2ccc[n+]([O-])c2)n1-c1c(Cl)c(Cl)cc2[nH]c(=O)c(=O)[nH]c12 | inactive | –
CC(C)CC(C)O (stereo not given) | inactive | –
NC(=O)NN=Cc1ccc([N+](=O)[O-])o1 | inactive | –
FC(F)(F)COC(OCC(F)(F)F)OCC(F)(F)F | inactive | –
O=C(NO)C1(NS(=O)(=O)c2ccc(Oc3ccc(F)cc3)cc2)CCOCC1 | inactive | –
COc1cc(C(C)C)c2c(c1)S(=O)(=O)N(COc1cc(=O)n3cccc(OCCN4CCCCC4)c3n1)C2=O | inactive | –
FC(F)(F)C(F)(F)C(F)(F)C(F)(F)C(F)(F)C(F)(F)I | inactive | –
FC(F)C(F)(F)COCC1CO1 (stereo not given) | inactive | –
CC(C)c1nnc2ccc(-c3ocnc3-c3cc(F)ccc3F)cn12 | – | 1 µM (active)
Cc1ccc(S(=O)(=O)NC(=O)NN2CCCCCC2)cc1 | inactive | –
OCC(CO)(CO)CO | inactive | –
O=C(O)c1cccc(C(=O)O)c1 | inactive | –
CCCCCCCC1CCC(=O)O1 (stereo not given) | inactive | –
CCCCCCCCCCCCCCO | – | 30.5 µM (active)
c1ccc(C(O[C@@H]2CCCN(CCc3ccc4c(c3)OCO4)C2)c2ccccc2)cc1 | inactive | –
